PubChem BioAssay (NCI)
The panel holds about 83,000 compounds, 20% with a hit somewhere; the sample as a whole holds those more often.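 Method: cells in 96-well plates; compound added at one concentration; 48 h incubation; percent growth measured; values under 10 scored active.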 The source made the active and inactive calls.

Columns and labels:
Experiment in all cases: NCI-60 one-dose screen, 48 h (100 = growth as untreated, 0 = no growth, -100 = all killed)
Details in all cases: 10 µM unless noted
HCT-15 colon = tested on: HCT-15 colon
HT29 colon = tested on: HT29 colon
SNB-75 CNS = tested on: SNB-75 CNS
SNB-19 CNS = tested on: SNB-19 CNS
U251 CNS = tested on: U251 CNS
PC-3 prostate = tested on: PC-3 prostate
SK-MEL-5 melanoma = tested on: SK-MEL-5 melanoma
UACC-62 melanoma = tested on: UACC-62 melanoma
LOX IMVI melanoma = tested on: LOX IMVI melanoma
SK-MEL-28 melanoma = tested on: SK-MEL-28 melanoma
SK-MEL-2 melanoma = tested on: SK-MEL-2 melanoma
SN12C renal = tested on: SN12C renal
UO-31 renal = tested on: UO-31 renal
TK-10 renal = tested on: TK-10 renal
ACHN renal = tested on: ACHN renal
CAKI-1 renal = tested on: CAKI-1 renal
A498 renal = tested on: A498 renal
CCRF-CEM leukemia = tested on: CCRF-CEM leukemia
MOLT-4 leukemia = tested on: MOLT-4 leukemia

Measured: growth

Oc1ccc(N=Cc2ccccc2)cc1
inactive: HCT-15 colon 82% | HT29 colon 105% | SNB-75 CNS 105% | SNB-19 CNS 98.8% | U251 CNS 96.1% | PC-3 prostate 68.3% | SK-MEL-5 melanoma 83.4% | UACC-62 melanoma 97.5% | LOX IMVI melanoma 95.3% | SK-MEL-28 melanoma 113% | SK-MEL-2 melanoma 94% | SN12C renal 96.5% | UO-31 renal 77.5% | TK-10 renal 108% | ACHN renal 57.3% | CAKI-1 renal 105% | A498 renal 78.1%
active: CCRF-CEM leukemia 5.42% | MOLT-4 leukemia 3.61%

Clc1cccc(Cl)c1Cn1c(-c2cncs2)nc2ccccc21
inactive: HCT-15 colon 79.5% | HT29 colon 91.5% | SNB-75 CNS 83.1% | SNB-19 CNS 97.8% | U251 CNS 93.7% | PC-3 prostate 62.2% | SK-MEL-5 melanoma 58.9% | UACC-62 melanoma 61.2% | LOX IMVI melanoma 85% | SK-MEL-28 melanoma 105% | SK-MEL-2 melanoma 73.3% | SN12C renal 81.6% | UO-31 renal 68.3% | TK-10 renal 85.1% | ACHN renal 86.8% | CAKI-1 renal 66.5% | A498 renal 125% | CCRF-CEM leukemia 85% | MOLT-4 leukemia 62.9%

CNC(C)=O
inactive: HCT-15 colon 105% | HT29 colon 94.8% | SNB-75 CNS 104% | SNB-19 CNS 104% | U251 CNS 93.4% | PC-3 prostate 96.6% | SK-MEL-5 melanoma 102% | UACC-62 melanoma 105% | LOX IMVI melanoma 95% | SK-MEL-28 melanoma 101% | SK-MEL-2 melanoma 104% | SN12C renal 100% | UO-31 renal 93.3% | TK-10 renal 91.1% | ACHN renal 118% | CAKI-1 renal 96.2% | A498 renal 104% | CCRF-CEM leukemia 103% | MOLT-4 leukemia 95%

CCNCc1ccncc1
inactive: HCT-15 colon 104% | HT29 colon 102% | SNB-75 CNS 92.5% | SNB-19 CNS 106% | U251 CNS 94.9% | PC-3 prostate 85.2% | SK-MEL-5 melanoma 102% | UACC-62 melanoma 109% | LOX IMVI melanoma 93.6% | SK-MEL-28 melanoma 119% | SK-MEL-2 melanoma 106% | SN12C renal 108% | UO-31 renal 89.8% | TK-10 renal 99.5% | ACHN renal 108% | CAKI-1 renal 94% | A498 renal 97.8% | CCRF-CEM leukemia 95% | MOLT-4 leukemia 92%

CCC1CCc2nc3sc(C(=O)Nc4cccc(C)c4)c(N)c3cc2C1 (centres undefined)
inactive: HCT-15 colon 43.7% | HT29 colon 47.6% | SNB-75 CNS 71.2% | SNB-19 CNS 86% | U251 CNS 66.6% | PC-3 prostate 66.7% | SK-MEL-5 melanoma 54.5% | UACC-62 melanoma 49.2% | LOX IMVI melanoma 72.7% | SK-MEL-28 melanoma 69.7% | SK-MEL-2 melanoma 54.6% | SN12C renal 90.8% | UO-31 renal 83.6% | TK-10 renal 78.3% | ACHN renal 87% | CAKI-1 renal 78.1% | A498 renal 45.4% | CCRF-CEM leukemia 47.7% | MOLT-4 leukemia 52.6%

CCn1cc(C(=O)O)c(=O)c2cc(F)c(N3CCN(S(=O)(=O)c4c(C)cc(C)cc4C)CC3)cc21
inactive: HCT-15 colon 71.5% | HT29 colon 94.8% | SNB-75 CNS 70.8% | SNB-19 CNS 89.9% | U251 CNS 83.3% | PC-3 prostate 61.4% | SK-MEL-5 melanoma 79.5% | UACC-62 melanoma 75.9% | LOX IMVI melanoma 61.3% | SK-MEL-28 melanoma 91.7% | SK-MEL-2 melanoma 88.7% | SN12C renal 88.5% | UO-31 renal 33.1% | TK-10 renal 97.5% | ACHN renal 75.8% | CAKI-1 renal 89.5% | A498 renal 78.9% | CCRF-CEM leukemia 81.8% | MOLT-4 leukemia 75.9%

O=C(CN1CCN(c2cc3c(cc2F)c(=O)c(C(=O)O)cn3C2CC2)CC1)Nc1ccc(C(=O)/C=C/c2ccc(Cl)cc2)cc1
inactive: HCT-15 colon 111% | HT29 colon 106% | SNB-75 CNS 84.8% | SNB-19 CNS 92.9% | U251 CNS 99% | PC-3 prostate 91.7% | SK-MEL-5 melanoma 96.8% | UACC-62 melanoma 93.1% | LOX IMVI melanoma 78.9% | SK-MEL-28 melanoma 96.5% | SK-MEL-2 melanoma 113% | SN12C renal 94.2% | UO-31 renal 94.6% | TK-10 renal 111% | ACHN renal 107% | CAKI-1 renal 102% | A498 renal 102% | CCRF-CEM leukemia 99.5% | MOLT-4 leukemia 110%

O=C(O)Cc1ccc2c(c1)Cc1cccnc1O2
inactive: HCT-15 colon 103% | HT29 colon 99.8% | SNB-75 CNS 87.9% | SNB-19 CNS 107% | U251 CNS 102% | PC-3 prostate 101% | SK-MEL-5 melanoma 99.5% | UACC-62 melanoma 109% | LOX IMVI melanoma 100% | SK-MEL-28 melanoma 109% | SK-MEL-2 melanoma 104% | SN12C renal 100% | UO-31 renal 94% | TK-10 renal 92.5% | ACHN renal 111% | CAKI-1 renal 96.9% | A498 renal 104% | CCRF-CEM leukemia 100% | MOLT-4 leukemia 102%

Cc1ccc(S(=O)(=O)OC2COCOC2C(OS(=O)(=O)c2ccc(C)cc2)C2OCOCC2OS(=O)(=O)c2ccc(C)cc2)cc1 (centres undefined)
inactive: HCT-15 colon 107% | HT29 colon 98.7% | SNB-75 CNS 115% | SNB-19 CNS 108% | U251 CNS 102% | PC-3 prostate 97.6% | SK-MEL-5 melanoma 99.9% | UACC-62 melanoma 98.3% | LOX IMVI melanoma 103% | SK-MEL-28 melanoma 118% | SK-MEL-2 melanoma 104% | SN12C renal 91.3% | UO-31 renal 95.8% | TK-10 renal 101% | ACHN renal 105% | CAKI-1 renal 105% | A498 renal 95.9% | CCRF-CEM leukemia 100% | MOLT-4 leukemia 90.1%

COc1cccc(NC(=O)c2sc3nc4c(cc3c2N)CCCC4)c1
inactive: HCT-15 colon 20.8% | HT29 colon 41.5% | SNB-75 CNS 18.2% | SNB-19 CNS 39.4% | U251 CNS 19.8% | PC-3 prostate 19.2% | SK-MEL-5 melanoma 26.3% | UACC-62 melanoma 33.2% | LOX IMVI melanoma 40.5% | SK-MEL-28 melanoma 48.9% | SK-MEL-2 melanoma 33.7% | SN12C renal 58.9% | UO-31 renal 40% | TK-10 renal 55.7% | ACHN renal 44.2% | CAKI-1 renal 31% | A498 renal 17.6% | CCRF-CEM leukemia 13.6% | MOLT-4 leukemia 17.8%

O=C(/C=C/c1ccccc1)n1c(-c2ccc(Cl)cc2)nc2ccccc21
active: HCT-15 colon -24.8% | HT29 colon -40.6% | U251 CNS -0.388% | PC-3 prostate 6.09% | SK-MEL-5 melanoma -70.6% | UACC-62 melanoma -84.7% | LOX IMVI melanoma -82.9% | SK-MEL-28 melanoma -65.4% | SK-MEL-2 melanoma -36% | SN12C renal -48.5% | UO-31 renal -39% | ACHN renal -49.9% | CAKI-1 renal -39.4% | A498 renal -14.6% | CCRF-CEM leukemia -23.9%
inactive: SNB-75 CNS 18.1% | SNB-19 CNS 41.1% | TK-10 renal 18.6% | MOLT-4 leukemia 21.9%

COc1ccc(-n2c(C)cc(-c3ccccc3)c2C)cc1
active: SK-MEL-5 melanoma -3.53%
inactive: HCT-15 colon 37.9% | HT29 colon 12.4% | SNB-75 CNS 41.2% | SNB-19 CNS 69.6% | U251 CNS 43.5% | PC-3 prostate 31.7% | UACC-62 melanoma 52.2% | LOX IMVI melanoma 42.1% | SK-MEL-28 melanoma 58.1% | SK-MEL-2 melanoma 40% | SN12C renal 50.5% | UO-31 renal 52.3% | TK-10 renal 57.3% | ACHN renal 62.5% | CAKI-1 renal 29.3% | A498 renal 35.2% | CCRF-CEM leukemia 29.4% | MOLT-4 leukemia 17.8%

COc1cc(NS(C)(=O)=O)ccc1Nc1c2ccc([N+](=O)[O-])cc2nc2c(C)cccc12
active: HT29 colon -0.0847% | SNB-75 CNS 5.27% | U251 CNS 0.458% | PC-3 prostate 8.53% | SK-MEL-5 melanoma -0.826% | LOX IMVI melanoma -3.95% | SN12C renal 2.9% | UO-31 renal -3.4% | TK-10 renal 5.21% | ACHN renal -30.9% | CAKI-1 renal -21.2% | A498 renal -23.5% | CCRF-CEM leukemia -11.8% | MOLT-4 leukemia -8.62%
inactive: HCT-15 colon 12.4% | SNB-19 CNS 21.2% | UACC-62 melanoma 16.2% | SK-MEL-28 melanoma 41.7% | SK-MEL-2 melanoma 25.4%

COc1ccc(/C=C2\CCCC3=C2NC(C)=NC3c2ccc(OC)c(OC)c2)cc1OC (centres undefined)
inactive: SNB-75 CNS 35.2% | SNB-19 CNS 60.4% | U251 CNS 18.3% | PC-3 prostate 32% | UACC-62 melanoma 10.9% | SK-MEL-28 melanoma 23% | UO-31 renal 34.3% | TK-10 renal 12.2%
active: HCT-15 colon -61.7% | HT29 colon -2.36% | SK-MEL-5 melanoma 6.23% | LOX IMVI melanoma -72.7% | SK-MEL-2 melanoma 5.93% | SN12C renal 5.95% | ACHN renal 9.82% | CAKI-1 renal 5.12% | A498 renal 5.88% | CCRF-CEM leukemia -20% | MOLT-4 leukemia -23.2%

COc1cc(Cn2c(SCC(=O)Nc3ccc(Cl)cc3)nc3ccccc3c2=O)cc(OC)c1OC
inactive: HCT-15 colon 72.8% | HT29 colon 87.4% | SNB-75 CNS 27.1% | SNB-19 CNS 63.9% | U251 CNS 75.4% | PC-3 prostate 65.9% | SK-MEL-5 melanoma 49.8% | UACC-62 melanoma 63.3% | LOX IMVI melanoma 56.1% | SK-MEL-28 melanoma 83.7% | SK-MEL-2 melanoma 81% | SN12C renal 71.2% | UO-31 renal 17.7% | TK-10 renal 67.8% | ACHN renal 18.9% | CAKI-1 renal 71.1% | A498 renal 41.4% | CCRF-CEM leukemia 83.1% | MOLT-4 leukemia 46.4%

CCC1=C[C@@H]2CN(C1)Cc1c([nH]c3ccccc13)[C@@](C(=O)OC)(c1cc3c(cc1OC)N(C=O)[C@H]1[C@@](O)(C(=O)OC)[C@H](OC(C)=O)[C@]4(CC)[C@@H]5C[C@@H]5CN5CC[C@]31[C@@H]54)C2
inactive: HCT-15 colon 10.3% | SNB-19 CNS 28.3% | U251 CNS 11.8% | UACC-62 melanoma 18.5% | SK-MEL-28 melanoma 60.9% | SK-MEL-2 melanoma 18% | SN12C renal 21.9% | UO-31 renal 28.7% | TK-10 renal 49.2% | ACHN renal 35.6% | MOLT-4 leukemia 13.4%
active: HT29 colon -5.12% | SNB-75 CNS 8.7% | PC-3 prostate 7.43% | SK-MEL-5 melanoma -26.9% | LOX IMVI melanoma 7.6% | CAKI-1 renal 8.29% | A498 renal -8.16% | CCRF-CEM leukemia 8.71%
